Screening data: PubChem, National Center for Advancing Translational Sciences (NCATS)
The full list was thinned out, with hits kept by preference.
S-ASM inh – blocks human secretory acid sphingomyelinase. actives 0.006% (n = 340,000). Potency, µM (series often up to 57.5 µM), for inactives: at the top dose activity change, negative = inhibition, most hits filed as inhibitors. placental ASM, HMU-PC fluorogenic substrate, 60 min; further: potency means the concentration at half of the fitted maximal effect
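Human placenta-derived ASM preincubated with compound 10 min at room temperature, then reacted with 9 uM (final) fluorogenic HMU-PC substrate for 60 min at 37 C. Stop solution raises pH to 10; fluorescence read at Ex 386/Em 447 nm.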
ClpP mod – qHTS Assay for Activators of ClpP; ATP-dependent Clp protease proteolytic subunit (Bacillus subtilis (strain 168)), P80244; purified B. subtilis ClpP, FRET peptide cleavage, 20 min; Potency, µM (doses to about 57.5 µM), without a hit: at the top dose activity change, negative = active; actives 1.9% (n = 340,000); AID 651965, 2013; active means well fitted falling curve with a large enough effect; inconclusive means small, poorly fitted or top-dose-only effect; inactive means no such curve, though single readings can be large or run the other way; further: potency means the concentration at half of the fitted maximal effect; the source files actives as falling curves though it sought activators and does not explain the sign; nearly all actives have a fitted effect of over 65% in size
Target sequence (P80244 whole entry, looked up): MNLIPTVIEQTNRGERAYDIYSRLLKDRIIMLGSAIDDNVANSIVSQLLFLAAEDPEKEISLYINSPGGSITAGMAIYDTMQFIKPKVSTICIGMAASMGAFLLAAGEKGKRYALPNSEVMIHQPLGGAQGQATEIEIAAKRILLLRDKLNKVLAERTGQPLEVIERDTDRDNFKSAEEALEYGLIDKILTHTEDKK
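FRET quenching reversal measured ClpP activation: 10 microg/mL B. subtilis ClpP at pH 8 with the FRET-FV decapeptide, read at 430 nm after 320 nm excitation. The 20-min minus 0-min signal was scaled between DMSO/no-enzyme wells and ADEP (5.8 microM final).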
mIDH1 inhibitor – blocks human mutant IDH1 R132H enzyme; O75874; actives 0.093% (n = 390,000); Potency, µM (titrated, usually from 76.6 µM), for inactives: at the top dose activity change, negative = inhibition, usual class: inhibitors; IDH1-R132H enzyme, NADPH consumption, diaphorase/resazurin fluorescence; further: potency means the concentration at half of the fitted maximal effect; on the % scale 0 is the no-effect control and ±100 the full control effect; nearly all actives have a fitted effect of over 65% in size
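IDH1-R132H (0.5 ug/mL dispensed) in pH 7.5 Tris buffer was preincubated 30 min with compound, then given a substrate mix of 0.016 mM NADPH and 2 mM alpha-KG for 80 min at room temperature; remaining NADPH was read by diaphorase/resazurin fluorescence.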
RGS4 inhibitor – human RGS4 inhibition. Potency, µM (highest dose often 114 µM), for inactives: top-dose activity change, negative = inhibition, hits mostly inhibitors. Transcreener GDP fluorescence polarization, RGS4-accelerated GTP hydrolysis. P49798. actives 0.039% (n = 390,000); further: potency means the concentration at half of the fitted maximal effect; on the % scale 0 is the no-effect control and ±100 the full control effect; nearly all actives have a fitted effect of over 75% in size
Target sequence (P49798 whole entry, looked up): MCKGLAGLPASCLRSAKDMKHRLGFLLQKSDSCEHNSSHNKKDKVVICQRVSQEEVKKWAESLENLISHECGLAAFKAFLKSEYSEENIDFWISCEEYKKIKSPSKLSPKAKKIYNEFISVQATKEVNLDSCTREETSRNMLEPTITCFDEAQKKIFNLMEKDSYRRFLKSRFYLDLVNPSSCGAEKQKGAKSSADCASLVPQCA
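MLSMR compounds (23 nl, pin-transferred) preincubated 10 min at room temperature with a 500nM (2x) first reagent, then RGS4 at 900nM (2x) plus Transcreener GDP mix added; fluorescence polarization (620/688 nm) read before and after 90 min at 30 °C.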
Mito fusion yeast – inhibitors of mitochondrial division or activators of mitochondrial fusion | AID 485298 | Potency, µM (series often up to 46.1 µM), for the others: at the top dose growth rescue (activation), hits mostly activators | actives 0.23% (n = 320,000) | S. cerevisiae fusion-defective mutant growth rescue, CellTiterGlo 48 h; further: potency means the concentration at half of the fitted maximal effect; % of control where 0% means no effect; nearly all actives have a fitted effect of over 45% in size
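Growth-rescue viability read-out: after 48 h at the non-permissive 37C in glycerol/ethanol YPEG, yeast mitochondrial fusion mutants are measured by CellTiterGlo luminescence; compounds (23 nl pinned per well) restoring growth score as division inhibitors or fusion activators.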
LDHA inh – blocks human lactate dehydrogenase A. purified LDHA, NADH/diaphorase-resazurin fluorescence; hits give low values. P00338. actives 0.15% (n = 480,000). activity change, % (values are at about 110 or 230 µM); in the data active means activity change below about -30%; inconclusive means mostly about -25% to -30%;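 further: plate controls were DMSO wells for no effect and wells without enzyme for full effect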
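Human LDH5 (2 nM) was incubated with 0.06 mM NADH and 0.2 mM pyruvate for 5 min at room temperature in Tris pH 7.4. Remaining NADH was coupled through diaphorase/resazurin, and resorufin fluorescence was read at 0 and 20 min.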
Numbers without * were called inactive; i = inactive; ? = inconclusive; . = not tested or not shown; ! = not active in a repeat; [ ] = another dose, or the depositor's remark. Unless noted, the call rests on the fitted dose curve; in most records, active means well fitted curve in the direction sought with a large enough effect; inconclusive means small, poorly fitted or top-dose-only effect, or another doubt; inactive means no such curve, though single readings can be large; an effect the other way counts as inactive or inconclusive.

SMILES	S-ASM inh	ClpP mod	mIDH1 inhibitor	RGS4 inhibitor	Mito fusion yeast	LDHA inh
Nc1ccc2ccccc2c1	3%	?	17%	?	.	22
O=C1NC(=O)N(c2ccccc2)C(=O)/C1=C/c1ccc2c(c1)Cc1ccccc1-2	.	.	.	.	13%	.
CC(C)CCNC(=O)c1c(N)n(Cc2ccc3c(c2)OCO3)c2nc3ccccc3nc12	i	28µM*	-3%	-23%	-1%	10
OCC1CN2CCC1CC2 (stereo unspecified)	.	.	.	.	.	2
CC(=O)OC1CCC2(/C=N/O)[C@H]3CCC4(C)C(C5=CC(=O)OC5)CCC4(O)[C@@H]3CCC2(O)C1 (stereo partly specified)	.	.	.	.	.	1
Cc1ccc2c(CCN)c(C)[nH]c2c1C	.	.	.	.	.	1
CCn1cc(C(=O)O)c(=O)c2ccc(C)nc21	-4%	0%	0%	0%[56.9 µM]	5.8µM*!	6
CCOC(=O)c1ccccc1NC(=O)c1c(O)[nH]c(=O)[nH]c1=O	-7%	-10%	21%	8%	.	-1
O=C(Nc1ccc2nc(SCC(=O)N3CCCc4ccccc43)sc2c1)c1cccc(F)c1	.	13µM*	-3%	9%	.	-17
CCOc1cc(-c2ccc(N)c(OCC)c2)ccc1N	40%	32µM*	1%	-38%[11.4 µM]	2%	-1
Cc1nc2ccccc2c(=O)n1-c1cccc(C(F)(F)F)c1	-1%	28µM*	3%	16%	5%	-4
N#C/C(=C/c1ccc(O)c(O)c1)C(N)=S	.	.	.	6.7µM*	21µM*	.
COc1ccccc1N1C(=O)NC(=O)/C(=C/c2ccc3c(c2)Cc2ccccc2-3)C1=O	-2%	.	-9%	?	2%	-33*
CN1C(=O)C(=Cc2ccccc2OCc2ccc(Cl)cc2)C(=O)N(C)C1=O	-2%	.	-4%	-27%	1%	-6
O=C(NCCCN1CC1)Nc1cccc2ccccc12	8%	25µM*	11%	-11%	.	6
CNC(=O)Oc1cccc(-c2cn3cc(Cl)ccc3n2)c1	0%	-1%	29%	-10%	-15%	-9
c1ccc(CCNCc2ccco2)cc1	.	.	.	.	.	1
Cc1ccc(Cl)cc1N1CCN(C(=O)c2cn(C)c(=O)c3c2c2ccccc2n3C)CC1	?	28µM*	-1%	1%	7%	-11
C/C(=C\c1ccc2c(c1)OCO2)[N+](=O)[O-]	.	.	.	.	.	1
Clc1ccc(COC(Cn2ccnc2)c2ccc(Cl)cc2Cl)cc1 (stereo unspecified)	-6%	2%	?	6%	3.2µM*	0
c1nc(CN2CCNCC2)cs1	.	.	.	.	.	-1
Nc1cccc2cccc([N+](=O)[O-])c12	-3%	16µM*	5%	-30%	.	19
Fc1cccc(-c2ccc3c(c2)CN(c2cccc(Cl)c2)Cc2cnnn2-3)c1	.	32µM*	.	.	.	-16
CCn1cc(C(=O)NCc2ccccc2)c2ccccc21	-2%	-2%	23%	24%	-15%	-2
O=C1NCN(c2ccccc2)C12CCN(CC1COc3ccccc3O1)CC2 (stereo unspecified)	.	.	.	12%[56.9 µM]	21µM*	.
SMILES	S-ASM inh	ClpP mod	mIDH1 inhibitor	RGS4 inhibitor	Mito fusion yeast	LDHA inh
COC(=O)C(O)(c1ccc(NC(=O)Oc2ccccc2)cc1)C(F)(F)F (stereo unspecified)	1%	1%	2%	-29%	1%	0
COC(=O)C12CCc3c(ccc4cc(OC)ccc34)C1=CC(=O)C2 (stereo unspecified)	i	28µM*	14%	25%	.	-4
COc1ccc(CN2C(=O)NC(=O)/C(=C\c3cccc(OC)c3OC)C2=O)cc1	4%	.	1%	?	10%	-31*
O=[N+]([O-])c1cccc2c([N+](=O)[O-])cccc12	-4%	-4%	-4%	17%	-4%	-3
CN1C(=O)NC(=O)C2(Cc3c(ccc4ccccc34)N(C)C2)C1=O (stereo unspecified)	.	.	.	.	.	45
COc1ccc(CCNCc2cccc(Br)c2)cc1	.	.	.	.	.	-1
OCCSCCSCCO	.	.	.	.	.	-2
O=c1c2ccccc2[se]n1-c1ccccc1	-4%	-1%	?	0.67µM*	0.46µM*	-108*
CC(=O)OC1(C)CCC2C3CCC4CC(=O)CCC4(C)C3CCC21C (stereo unspecified)	.	.	.	.	.	12
CCCn1cc(C(=O)NCC2CCCN2CC)c2ccccc21 (stereo unspecified)	.	.	.	.	.	19
CCOP(=O)(OCC)C(NC(=O)c1cccc([N+](=O)[O-])c1)C(Cl)(Cl)Cl (stereo unspecified)	4%	32µM*	0%	-10%	0%	-1
Cc1ccc(Cl)cc1N1CCN(CCN)CC1	6%	1%	5%	?	-5%	1
CC(O)C1C=CC=CC(=O)OC2CC3OC4C5OC5(C)C(O)CC4(COC(=O)C(O)C(C)CCO1)C2(C)C31CO1 (stereo unspecified)	1%	32µM*	3%	-12%	.	-6
Cc1cc(C)c(C(=O)CN2CCOCC2)c(C)c1	2%	32µM*	-4%	?	-4%	-1
O=C1NCN(c2ccccc2)C12CCNCC2	13%	1%	3%	-3%	-8%	-3
CCN1CC2(COC(=O)c3ccccc3N)CCC(OC)C34C5CC6C(OC)CC(O)(C5C6OC)C(O)(C(OC)C23)C14 (stereo unspecified)	140%	16µM*	-2%	15%[11.4 µM]	-1%	-4
O=C1NC(=O)C(=Cc2cc(Cl)ccc2OCc2ccc(C(=O)O)cc2)C(=O)N1	11%	?	-6%	?	-2%	-90*
COC(=O)c1[nH]c2ccc(C)cc2c1NC(=O)Oc1ccccc1	-1%	35µM*	7%	12%	2%	5
CCN(CC)CCOC(=O)C(O)(c1ccccc1)c1ccccc1	4%	-1%	25%	18%	2%	3
CC[N+](C)(CC)CCCOC(=O)C(O)(c1ccccc1)C1CCCCC1 (stereo unspecified)	-2%	1%	1%	10%	-1%	-82*
CC(Oc1ccc(Cl)cc1)C(=O)O (stereo unspecified)	.	.	.	.	.	0
CNC(=O)COC(=O)c1ccc(-c2nc3ccccc3s2)s1	32%	6.3µM*	1%	3%	-6%	-8
CC(C)Cn1nc(C(=O)NCC2(N3CCOCC3)CCCCC2)c2ccccc2c1=O	.	.	.	.	.	-12
Cc1cc(OC(=O)c2cccs2)c2c3c(c(=O)oc2c1)CCCC3	-15%	-3%	-12%	-5%[11.4 µM]	?	0
Nc1ccccc1C(=O)OC1CSC1	13%	28µM*	-1%	-9%	7%	-2
CN1CC=C2C(C#N)=C(N)C(C#N)(C#N)C(c3ccncc3)C2C1 (stereo unspecified)	472%	28µM*	-2%	-10%[11.4 µM]	-2%	9
O=C(c1cn(Cc2ccccc2F)c2ccccc12)C1CCCCC1	.	.	.	.	.	17
